Measurements taken from PubChem BioAssay (EPA / NIEHS).
Results filed as inconclusive are left out. Active and inactive are the calls of the source. The calls were made as follows, unless noted: active = hit-call score of the fitted dose curve at least 0.9, where 1 is the maximum; inconclusive = response in the unintended direction; inactive = score below 0.9.

Assays:
[1] = read-out: xenobiotic metabolism (CYP1A2), CYP1A2 (gene 1544); assay: CLD_CYP1A2_24hr: CellzDirect (CLD) Gene Expression Assay for xenobiotic metabolism (CYP1A2) at 24 hours (AID 2283683)
Method in brief: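 CYP1A2 mRNA induction measured by quantitative nuclease protection (chemiluminescent) in human primary hepatocytes 24 h after multi-concentration chemical dosing with daily fresh solutions. DMSO (0.2%) baseline; positive-direction fitting; morphology-based cytotoxicity noted.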

[2] = read-out: Cytochrome P450 3A4 (Homo sapiens) (UniProt P08684); assay: CLD_CYP3A4_24hr: CellzDirect (CLD) Gene Expression Assay for xenobiotic metabolism (CYP3A4) at 24 hours (AID 2283689)
Method in brief: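 CYP3A4 mRNA induction read by quantitative nuclease protection (chemiluminescence) 24 hr after dosing. Cultured human hepatocytes (two donor preparations) treated daily, vehicle 0.2% DMSO; phase-contrast morphology annotates cytotoxicity.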

[3] = read-out: alkyl and aryl transferase (GSTA2), GSTA2 (gene 2939); assay: CLD_GSTA2_24hr: CellzDirect (CLD) Gene Expression Assay for alkyl and aryl transferase (GSTA2) at 24 hours (AID 2283693)
Method in brief: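 GSTA2 transcript levels were quantified by quantitative nuclease protection assay in primary human hepatocytes 24 h after daily dosing with fresh solutions at multiple concentrations; 0.2% DMSO vehicle as baseline, cytotoxicity flagged morphologically.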

[4] = read-out: glucuronosyltransferase (UGT1A1), UGT1A1 (gene 54658); assay: CLD_UGT1A1_24hr: CellzDirect (CLD) Gene Expression Assay for glucuronosyltransferase (UGT1A1) at 24 hours (AID 2283696)
Method in brief: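 UGT1A1 transcript induction was measured by quantitative nuclease protection assay (chemiluminescence) in human hepatocyte cultures 24 h after daily fresh dosing, with 0.2% DMSO as vehicle and baseline.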

[5] = read-out: xenobiotic metabolism (CYP1A2), CYP1A2 (gene 1544); assay: CLD_CYP1A2_48hr: CellzDirect (CLD) Gene Expression Assay for xenobiotic metabolism (CYP1A2) at 48 hours (AID 2283703)
Method in brief: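 Cytotoxicity was flagged yes/no from morphology, while CYP1A2 transcript induction was detected by qNPA chemiluminescence after a 48-hour exposure. Human primary hepatocyte cultures from separate donors received fresh dosing solutions daily over two days, with 0.2% DMSO as vehicle and baseline.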

[6] = read-out: xenobiotic metabolism (CYP1A1), CYP1A1 (gene 1543); assay: CLD_CYP1A1_48hr: CellzDirect (CLD) Gene Expression Assay for xenobiotic metabolism (CYP1A1) at 48 hours (AID 2283705)
Method in brief: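 CYP1A1 transcript measured by quantitative nuclease protection (chemiluminescent) 48 h after two daily treatments of human hepatocyte cultures, versus 0.2% DMSO. Morphology-based cytotoxicity flags accompany data; two donor preparations used.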

[7] = read-out: Glyceraldehyde-3-phosphate dehydrogenase (Homo sapiens) (UniProt P04406); assay: CLD_GAPDH_48hr: CellzDirect (CLD) Gene Expression Assay for Baseline Control (Glyceraldehyde 3-phosphate dehydrogenase) at 48 hours (AID 2283706);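 also: active means higher GAPDH mRNA than DMSO vehicle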
Method in brief: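 GAPDH baseline-control readout: qNPA chemiluminescent mRNA quantitation in human liver primary cells 48 h after daily dosing on two consecutive days, vehicle 0.2% DMSO; gain of signal fitted against DMSO, cytotoxicity flagged by phase-contrast morphology.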

[8] = read-out: glucuronosyltransferase (UGT1A1), UGT1A1 (gene 54658); assay: CLD_UGT1A1_48hr: CellzDirect (CLD) Gene Expression Assay for glucuronosyltransferase (UGT1A1) at 48 hours (AID 2283709);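 also: actives increase expression relative to DMSO so potency refers to induction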
Method in brief: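 Quantitative nuclease protection assay (chemiluminescent) for UGT1A1 mRNA at 48 h in human hepatocyte cultures from two donors, redosed daily with fresh solutions. Induction fitted relative to 0.2% DMSO; phase-contrast morphology annotated cytotoxicity.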

[9] = read-out: HMG-CoA synthase (HMGCS2), HMGCS2 (gene 3158); assay: CLD_HMGCS2_48hr: CellzDirect (CLD) Gene Expression Assay for HMG-CoA synthase (HMGCS2) at 48 hours (AID 2283711)
Method in brief: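 mRNA induction read by qNPA chemiluminescence, 48 h after dosing. Cultured primary human liver cells (two donor preparations) received fresh compound daily over two days against 0.2% DMSO vehicle; morphology-based cytotoxicity noted alongside.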

[10] = STM_H9_CystineISnorm_perc: Stemina devTOX quickPredict H9 human embryonic stem cell (hESC)-based Assay for Cystine (CYSS) Metabolite Biomarker, Normalized (AID 2283713; active = hit-call score of the fitted dose curve at least 0.9, where 1 is the maximum; inactive = score below 0.9)
Method in brief: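 Normalized cystine level in conditioned medium from the final 24h of a 72h treatment of pluripotent H9 cells (daily media and compound renewal). Quantified by UPLC-HRMS with C13-labeled internal standard; scaled to median of 0.1% DMSO vehicle wells.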

[11] = STM_H9_OrnCyssISnorm_ratio: Stemina devTOX quickPredict H9 human embryonic stem cell (hESC)-based Assay for Ornithine (ORN):Cystine (CYSS) Ratio (AID 2283714)
Method in brief: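 UPLC-HRMS of spent media: ORN/CYSS ratio of internal-standard-normalized percentages, DMSO (0.1%) baseline. Pluripotent H9 hESCs, 72h exposure, daily re-dosing with fresh media; last 24h media collected.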

[12] = CEETOX_H295R_MTT_cell_viability: Viability Assessment in the CeeTox HT-H295R MTT Assay (AID 2283718; active = hit-call score of the fitted dose curve at least 0.9, where 1 is the maximum; inactive = score below 0.9)
Method in brief: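 Human H295R adrenal cells, prestimulated 48 h with 10 uM forskolin, were exposed 48 h to chemicals in 0.1% DMSO. Viability was measured in the same wells by MTT (0.5 mg/ml, 4 h, 37 C), absorbance 570/650 nm, as percent of controls.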

[13] = read-out: ABC Transporter (ABCB1), ABCB1 (gene 5243); assay: CLD_ABCB1_48hr: CellzDirect (CLD) Gene Expression Assay for ABC Transporter (ABCB1) at 48 hours (AID 2283695)
Method in brief: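 ABCB1 mRNA was measured by quantitative nuclease protection assay (chemiluminescence) 48 h after dosing. Human hepatocyte cultures from two separate donors received fresh dosing solutions daily for two days, with 0.2% DMSO as vehicle. Positive-direction fit against DMSO.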

[14] = read-out: Cytochrome P450 2B6 (Homo sapiens) (UniProt P20813); assay: CLD_CYP2B6_48hr: CellzDirect (CLD) Gene Expression Assay for xenobiotic metabolism (CYP2B6) at 48 hours (AID 2283699);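 also: actives raise transcript level above DMSO so potency reflects induction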
Method in brief: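 CYP2B6 transcript induction, read by quantitative nuclease protection (S1 digestion, chemiluminescent detection) 48 h after dosing, is fitted upward against 0.2% DMSO. Cultured human liver primary cells, two donor preparations, received fresh chemical daily over multiple concentrations.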

[15] = read-out: Cytochrome P450 2C9 (Homo sapiens) (UniProt P11712); assay: CLD_CYP2C9_48hr: CellzDirect (CLD) Gene Expression Assay for xenobiotic metabolism (CYP2C9) at 48 hours (AID 2283701; active = hit-call score of the fitted dose curve at least 0.9, where 1 is the maximum; inactive = score below 0.9)
Method in brief: (§1)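 mRNA level measured by quantitative nuclease protection (S1 digestion, chemiluminescent detection) in lysates of human primary hepatocytes exposed 48 h with daily re-dosing. Induction fitted positively versus 0.2% DMSO; morphology-based cytotoxicity flagged yes/no.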

[16] = read-out: alkyl and aryl transferase (GSTA2), GSTA2 (gene 2939); assay: CLD_GSTA2_48hr: CellzDirect (CLD) Gene Expression Assay for alkyl and aryl transferase (GSTA2) at 48 hours (AID 2283708);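 also: active means mRNA induction above DMSO vehicle baseline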
Method in brief: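 GSTA2 mRNA quantified by qNPA chemiluminescence in human primary hepatocyte lysates after 48 h of daily fresh chemical dosing. Increases fitted against 0.2% DMSO vehicle baseline; cytotoxicity from morphology annotated yes/no.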

[17] = read-out: ABC Transporter (ABCB11), ABCB11 (gene 8647); assay: CLD_ABCB11_48hr: CellzDirect (CLD) Gene Expression Assay for ABC Transporter (ABCB11) at 48 hours (AID 2283697)
Method in brief: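 Induction of ABCB11 mRNA relative to 0.2% DMSO, measured at 48 h by qNPA chemiluminescence. Cultured human hepatocytes (two donors) received fresh dosing solutions at several concentrations on two consecutive days.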

[18] = read-out: ABC Transporter (ABCB1), ABCB1 (gene 5243); assay: CLD_ABCB1_24hr: CellzDirect (CLD) Gene Expression Assay for ABC Transporter (ABCB1) at 24 hours (AID 2283684)
Method in brief: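 ABCB1 mRNA induction versus 0.2% DMSO vehicle was read by qNPA chemiluminescence at 24 h. Cultured human hepatocytes from two donor preparations received daily fresh dosing, and phase-contrast cytotoxicity calls were annotated alongside the data.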

[19] = read-out: Cytochrome P450 2C9 (Homo sapiens) (UniProt P11712); assay: CLD_CYP2C9_24hr: CellzDirect (CLD) Gene Expression Assay for xenobiotic metabolism (CYP2C9) at 24 hours (AID 2283688)
Method in brief: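 Induction of CYP2C9 mRNA was quantified by quantitative nuclease protection assay (chemiluminescence), gain of signal versus 0.2% DMSO vehicle, 24 h after dosing. Human primary hepatocytes (two donors) received fresh chemical daily at multiple concentrations; morphology-based cytotoxicity flagged yes/no.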

[20] = read-out: xenobiotic metabolism (CYP2C9), CYP2C9 (gene 1559); assay: CLD_CYP2C9_48hr: CellzDirect (CLD) Gene Expression Assay for xenobiotic metabolism (CYP1A2) at 48 hours (AID 2283701)
Method in brief: as §1

Sequence of Cytochrome P450 3A4 (Homo sapiens) (P08684 whole entry, looked up): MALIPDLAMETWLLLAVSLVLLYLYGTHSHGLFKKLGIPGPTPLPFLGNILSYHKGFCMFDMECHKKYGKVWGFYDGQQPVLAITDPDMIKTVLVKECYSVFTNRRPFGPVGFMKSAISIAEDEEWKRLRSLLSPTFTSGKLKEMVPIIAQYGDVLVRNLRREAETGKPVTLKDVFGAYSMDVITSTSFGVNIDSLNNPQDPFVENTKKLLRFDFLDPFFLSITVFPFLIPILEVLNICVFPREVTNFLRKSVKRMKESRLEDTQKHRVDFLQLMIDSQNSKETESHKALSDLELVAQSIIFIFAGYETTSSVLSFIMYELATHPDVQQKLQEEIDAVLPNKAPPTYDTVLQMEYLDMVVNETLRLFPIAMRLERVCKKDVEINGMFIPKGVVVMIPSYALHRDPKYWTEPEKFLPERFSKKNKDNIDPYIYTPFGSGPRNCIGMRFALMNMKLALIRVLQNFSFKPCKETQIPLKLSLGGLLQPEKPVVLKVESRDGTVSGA
Sequence of Glyceraldehyde-3-phosphate dehydrogenase (Homo sapiens) (P04406 whole entry, looked up): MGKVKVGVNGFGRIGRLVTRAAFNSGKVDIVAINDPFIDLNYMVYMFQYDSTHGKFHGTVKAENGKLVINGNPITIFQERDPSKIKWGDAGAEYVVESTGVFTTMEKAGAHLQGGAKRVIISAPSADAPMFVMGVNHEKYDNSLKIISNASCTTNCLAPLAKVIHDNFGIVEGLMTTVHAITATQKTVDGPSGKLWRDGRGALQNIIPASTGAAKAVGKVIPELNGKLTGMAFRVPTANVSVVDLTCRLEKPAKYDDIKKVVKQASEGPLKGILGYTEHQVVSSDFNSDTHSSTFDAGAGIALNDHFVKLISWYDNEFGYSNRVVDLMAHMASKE

In the case of `COC(=O)c1ccccc1C(=O)O`, the outcome [1] is reported as “inactive”, the outcome [2] is reported as “inactive” and the outcome [3] is reported as “inactive”. For the same compound, the outcome [4] was “inactive”, the outcome [5] was “inactive” and the outcome [6] was “inactive”. For the same compound, the outcome [7] was “inactive”, the outcome [8] was “inactive” and the outcome [9] was “inactive”. The outcome [10] was “inactive”, the outcome [11] was “inactive” and the outcome [12] was “inactive”.

In the case of `CCCN(CCC)c1c([N+](=O)[O-])cc(C(F)(F)F)c(N)c1[N+](=O)[O-]`, the AC50 [1] is reported as 2.34 µM (active), the AC50 [2] is reported as 8.44 µM (active) and the outcome [3] is reported as “inactive”. For the same compound, the outcome [13] was “inactive”, the AC50 [4] was 8.82 µM (active) and the AC50 [14] was 3.56 µM (active). For the same compound, the outcome [15] was “inactive”, the AC50 [5] was 2.63 µM (active) and the AC50 [6] was 5.19 µM (active). For the same compound, the outcome [16] was “inactive”, the AC50 [8] was 3.96 µM (active) and the outcome [10] was “inactive”.

In the case of `CCCCC(CC)CN1C(=O)C2C3C=CC(C3)C2C1=O` (centres undefined), the AC50 [1] is reported as 7.81 µM (active), the AC50 [2] is reported as 20 µM (active) and the outcome [3] is reported as “inactive”. For the same compound, the outcome [13] was “inactive”, the outcome [4] was “inactive” and the AC50 [14] was 4.6 µM (active). The outcome [15] was “inactive”, the AC50 [5] was 12.6 µM (active) and the AC50 [6] was 33.7 µM (active). The outcome [16] was “inactive”, the outcome [8] was “inactive” and the outcome [12] was “inactive”.

In the case of `CCOC(=O)C(C)Oc1ccc(Oc2cnc3cc(Cl)ccc3n2)cc1` (centres undefined), the outcome [1] is reported as “inactive”, the outcome [2] is reported as “inactive” and the outcome [3] is reported as “inactive”. The outcome [13] was “inactive”, the outcome [4] was “inactive” and the outcome [17] was “inactive”. The outcome [5] was “inactive”, the outcome [8] was “inactive” and the AC50 [9] was 6.86 µM (active). The AC50 [10] was 9.92 µM (active).

For `COc1c(Cl)ccc(Cl)c1C(=O)O`, the outcome [1] was “inactive”, the outcome [18] was “inactive” and the outcome [19] was “inactive”. For the same compound, the outcome [2] was “inactive”, the outcome [3] was “inactive” and the outcome [13] was “inactive”. For the same compound, the outcome [4] was “inactive”, the AC50 [20] was 0.0267 µM (active) and the outcome [5] was “inactive”. For the same compound, the outcome [16] was “inactive”, the outcome [8] was “inactive” and the AC50 [9] was 0.00707 µM (active).

For `N#CSCSc1nc2ccccc2s1`, the AC50 [1] was 7.18 µM (active), the outcome [2] was “inactive” and the outcome [3] was “inactive”. For the same compound, the outcome [13] was “inactive”, the outcome [4] was “inactive” and the AC50 [17] was 34.1 µM (active). The AC50 [5] was 2.82 µM (active), the AC50 [6] was 7.52 µM (active) and the outcome [7] was “inactive”. The outcome [16] was “inactive”, the AC50 [10] was 15.2 µM (active) and the AC50 [11] was 16.4 µM (active).

In the case of `COC(=O)c1ccc(CNS(C)(=O)=O)cc1S(=O)(=O)NC(=O)Nc1nc(OC)cc(OC)n1`, the outcome [1] is reported as “inactive”, the outcome [2] is reported as “inactive” and the outcome [3] is reported as “inactive”. The outcome [13] was “inactive”, the outcome [4] was “inactive” and the outcome [5] was “inactive”. For the same compound, the outcome [6] was “inactive”, the outcome [7] was “inactive” and the outcome [16] was “inactive”. For the same compound, the outcome [8] was “inactive”.

With `COC(=O)c1c(Cl)nn(C)c1S(=O)(=O)NC(=O)Nc1nc(OC)cc(OC)n1` the AC50 [1] was 0.797 µM (active), the AC50 [2] was 4.62 µM (active) and the outcome [3] was “inactive”. The outcome [13] was “inactive”, the outcome [4] was “inactive” and the outcome [17] was “inactive”. For the same compound, the outcome [14] was “inactive”, the outcome [15] was “inactive” and the AC50 [5] was 1.13 µM (active). For the same compound, the outcome [6] was “inactive”, the outcome [7] was “inactive” and the outcome [16] was “inactive”. The outcome [8] was “inactive” and the outcome [9] was “inactive”.
